Chronic BCR inh – chronic active BCR signaling inhibition; ABC-DLBCL IkBa-CBG/CBR reporter, luminescence ratio, 4 h; Potency, µM (highest dose often 46.1 µM), for the others: at the highest dose activity change, negative = inhibition, most hits filed as inhibitors; 0.05% of 340,000 active; AID 493014; active = well fitted inhibition curve with a large enough effect in the signal ratio, with a control signal flat, not every such curve was filed as active; inconclusive = small, poorly fitted or top-dose-only effect, or effect the other way, or a change in a side signal; the % refers to the signal ratio;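 also: plate controls were basal doxycycline-induced cells for no effect and cells given 10 µM MG132 for full effect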
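Concentration-response series (up to 46 uM) were applied to TMD8 dual-reporter cells for 4 h at 37C with doxycycline. Green/red ratio, after filter-overlap correction, defined %Activity; red signal alone was normalised to basal cells and zero luminescence.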
uPA generation – blocks generation of uPA at the cell surface; Potency, µM (top dose mostly 38.3 µM), without a hit: top-dose activity change, negative = inhibition, most hits filed as inhibitors; 0.31% of 330,000 active; cell surface uPA generation assay, qHTS; active = well fitted inhibition curve with a large enough effect; inconclusive = small, poorly fitted or top-dose-only effect; inactive = no such curve, though single readings can be large or run the other way; tested in mouse RAW 264.7 cells; also: % is scaled to controls: 0 for no effect and ±100 for the full control effect; nearly all actives have a fitted effect of over 55% in size
Integrin act MD – activates integrin-mediated alleviation for muscular dystrophy; Potency, µM (top dose mostly 38.3 µM), without a hit: at the highest dose activation, most hits filed as activators; 0.064% of 350,000 active; alpha7betagal myoblasts, beta-gal FDG fluorescence, 48 h; AID 624291;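 also: 100% = response of the positive control SU9516; nearly all actives have a fitted effect of over 60% in size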
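alpha7betagal+/- myoblasts (passage 13, 250/well) treated 48 h at 37C with compounds at 1:260 dilution of DMSO stock. Lysed, then beta-galactosidase activity read as FDG fluorescence (ex 480/em 540) after 30 min, with pre-read for autofluorescence.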
Gal4-VP16 FLuc – inhibits Gal4-VP16 luciferase reporter, ROR gamma counter-screen. Drosophila S2 Gal4-VP16 UAS-luciferase, luminescence, 20 h. 3.5% of 310,000 active. Potency, µM (top dose mostly 53.6 µM), for inactives: top-dose activity, negative = inhibition, usual class: inhibitors;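 also: Gal4-VP16 expression switched on by copper sulfate through the metallothionein promoter; % is scaled to controls: 0 for no effect and ±100 for the full control effect; nearly all actives have a fitted effect of over 50% in size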
RORgamma inh – ROR gamma (mouse) transcription inhibition; Drosophila S2 Gal4-RORgamma UAS-luciferase reporter, 20 h; Potency, µM (series often up to 53.6 µM), for inactives: top-dose activity change, negative = inhibition, hits mostly inhibitors; 5.4% of 310,000 active; also: % is scaled to controls: 0 for no effect and ±100 for the full control effect; nearly all actives have a fitted effect of over 60% in size
Target sequence (P51450 whole entry, looked up, the tested form may be a part): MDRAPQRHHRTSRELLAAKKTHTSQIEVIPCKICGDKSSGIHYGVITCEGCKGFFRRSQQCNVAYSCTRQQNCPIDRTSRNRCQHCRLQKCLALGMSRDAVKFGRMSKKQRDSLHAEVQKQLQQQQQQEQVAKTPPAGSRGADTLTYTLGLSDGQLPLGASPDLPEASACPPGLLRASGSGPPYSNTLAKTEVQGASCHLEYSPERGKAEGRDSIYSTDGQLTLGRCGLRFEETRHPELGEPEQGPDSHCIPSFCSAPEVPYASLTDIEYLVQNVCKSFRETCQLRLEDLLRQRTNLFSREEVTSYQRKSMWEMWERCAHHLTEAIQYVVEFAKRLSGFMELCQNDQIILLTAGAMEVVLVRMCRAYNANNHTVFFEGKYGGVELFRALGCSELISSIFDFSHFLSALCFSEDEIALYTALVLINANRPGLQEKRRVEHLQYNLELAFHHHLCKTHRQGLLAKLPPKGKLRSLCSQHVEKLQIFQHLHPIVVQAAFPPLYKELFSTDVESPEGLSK
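Stable Schneider cell line, Gal4 DNA-binding domain fused to ROR gamma, UAS-luciferase. Cmpd 1 hr RT → CuSO4 700 uM final → 20 hr RT → luciferase reagent 10 min → luminescence.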
Mito fusion act – blocks mitochondrial division or promotes mitochondrial fusion | S. cerevisiae fusion-defective mutant growth rescue, CellTiterGlo 48 h | Potency, µM (top dose mostly 46.1 µM), without a hit: at the highest dose growth rescue (activation), hits mostly activators | 0.23% of 320,000 active; also: % of control where 0% means no effect; nearly all actives have a fitted effect of over 45% in size
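Temperature-sensitive fusion-defective S. cerevisiae (e.g. fzo1-1, mgm1-5) were grown with compound in YPEG medium (3% ethanol, 3% glycerol) for 48 hours at 37C. Growth rescue was measured as viability by CellTiterGlo luminescence after 10 minutes at ambient.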
* hit, by the source's call; ? = inconclusive; · = no result given; [ ] = remark or other dose. Most compounds without a hit are left out; they make up all but 5.5% or so of the library. Unless noted, calls follow the shape of the dose curve; as a rule, active = well fitted curve in the direction sought with a large enough effect; inconclusive = small, poorly fitted or top-dose-only effect, or another doubt; inactive = no such curve, though single readings can be large; an effect the other way counts as inactive or inconclusive. Potency is read from the fitted curve at half-maximal effect.

SMILES	Chronic BCR inh	uPA generation	Integrin act MD	Gal4-VP16 FLuc	RORgamma inh	Mito fusion act
CCN(CC)S(=O)(=O)c1cccc(C(=O)N/N=C/c2ccc([N+](=O)[O-])o2)c1	?	-17%	-54%	?	10µM*	-5%
CC(=O)c1ccc(N=Nc2ccc(C)cc2)cc1	?	-7%	7%	?	10µM*	-2%
O=C(CCCN1CCOCC1)c1ccc2c(c1)OCCO2	?	-1%	-4%	?	?	-6%
COc1ccc(Br)cc1CNc1ccc(O)cc1	-1%	-6%	-70%	?	8.9µM*	1%
CCOC(=O)c1ccc(N2CN(C3CCCCC3)CNC2=S)cc1	?	-6%	-3%	1%	-26%	0%
Cc1cc(C)c(C)c(/C=C(/C#N)C(N)=S)c1C	0%	·	-21%	16µM*	6.3µM*	-3%
CCN1C(=O)[C@@H]2[C@H]3C(=CC[C@H]2C1=O)C(=O)[C@H]1OC1[C@H]3O (some centres undefined)	·	·	·	?	2µM*	·
S=c1[nH]nc(Cc2noc3ccccc23)n1-c1ccccc1	-12%	0%	10%	-6%	10µM*	6%
CC(=O)Nc1ccc(OCCOc2ccc(/C=C3/C(=N)N4C=CSC4=NC3=O)cc2)cc1	5%	-14%	-30%	-4%	?	-2%
CCOc1ccc(S(=O)(=O)Nc2ccc3c(c2)n(C)c(=O)n3C)cc1	?	-10%	-25%	0.1µM*	?	3%
CNC(=S)Nc1ccc(Br)cc1	8%	-2%	-8%	-2%	35µM*	-2%
COc1ccc(C(=O)NC(=S)Nc2cccc(S(=O)(=O)N3CCOCC3)c2)cc1	-27%	-15%	0%	-9%	22µM*	2%
C=C(C)CSc1cc(C)nc2c(-c3ccccc3)c(C)nn12	?	-1%	2%	?	11µM*	21%
O=C(Nc1nc2ccc(Cl)cc2s1)c1ccco1	?	-2%	2%	?	?	11%
CN(Cc1ccccc1)C(=O)CCC1CCN(C(=O)CCC(F)(F)F)CC1	-1%	0%	-24%	13%	33%	0%
CCOC(=O)c1ccc(-n2c(O)c(/C=N/NC(=O)C3COc4ccccc4O3)c3ccccc3c2=O)cc1 (centres undefined)	14%	-20%	-6%	2.8µM*	2.5µM*	4%
CCn1c(CN(C)c2ccccc2)nc2ccccc21	0%	-2%	6%	22µM*	10µM*	-12%
O=C1C=CC(=O)N1CCNc1ncc(C(F)(F)F)cc1Cl	?	-15%	0%	6.3µM*	5µM*	2%
CCOC(=O)c1sc(NC(=O)c2cc3nc(-c4ccc(Br)cc4)cc(C(F)(F)F)n3n2)c(C(=O)OCC)c1C	0%	·	·	·	·	·
O=c1c2ccccc2nc(-c2ccc(Cl)c(Cl)c2)n1O	?	8%	15%	?	?	4%
COc1cccc(-c2nc(NCCN3CCOCC3)c3ccccc3n2)c1	·	·	·	5%	10%	·
Cc1cccc(-n2ncc3c(NC4CCCCC4)ncnc32)c1	?	11µM*	-19%	?	?	28%
O=C(CCCCCn1c(=O)[nH]c2ccccc2c1=O)NCCc1ccccc1	0%	·	·	·	·	·
CCc1nnc(NC(=O)CSc2nnc(CSc3nc(C)cc(C)n3)o2)s1	2%	6%	27%	13µM*	5.6µM*	10%
CN1CCN(c2ncc3nc(-c4cn(C)c5ccccc45)c(=O)n(Cc4cccs4)c3n2)CC1	·	·	·	?	-11%	·
